# Results published in PubChem BioAssay (NCATS).
# Inconclusive results are not listed. Active and inactive are the calls of the source. Unless noted, calls come from the whole dose curve; as a rule, active = well fitted cell-killing curve with a large enough effect; inconclusive = small, poorly fitted or top-dose-only effect, or effect the other way; inactive = no such curve, though single readings can be large or run the other way.
# Key:
# [1] = Quantitative High-Throughput drug screen in 47 multiple myeloma cell lines against the NCATS MIPE library collection: KMS28PE_JCRB cell viability assay (AID 1918983); note: potency is the fitted concentration of half-maximal effect; nearly all actives have a fitted effect of over 35% in size
# Summary of the method: (§1)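 Plated at 500 cells per well, myeloma lines received MIPE 4.0 compounds by pin tool. Following 48 h culture at 37 °C, CellTiter-Glo luminescence gave viability relative to DMSO and media-only controls.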
# [2] = Quantitative High-Throughput drug screen in 47 multiple myeloma cell lines against the NCATS MIPE library collection: L363_DSMZ cell viability assay (AID 1918984); note: nearly all actives have a fitted effect of over 40% in size; note: potency is the fitted concentration of half-maximal effect
# Summary of the method: as §1
# [3] = Quantitative High-Throughput drug screen in 47 multiple myeloma cell lines against the NCATS MIPE library collection: KMS34_JCRB cell viability assay (AID 1918985); note: potency is the fitted concentration of half-maximal effect; nearly all actives have a fitted effect of over 40% in size
# Summary of the method: as §1
# [4] = Quantitative High-Throughput drug screen in 47 multiple myeloma cell lines against the NCATS MIPE library collection: OCIMY7_PLB cell viability assay (AID 1918987); note: potency is the fitted concentration of half-maximal effect; nearly all actives have a fitted effect of over 65% in size
# Summary of the method: as §1
# [5] = Quantitative High-Throughput drug screen in 47 multiple myeloma cell lines against the NCATS MIPE library collection: OCIMY5_PLB cell viability assay (AID 1918988); note: potency is the fitted concentration of half-maximal effect; nearly all actives have a fitted effect of over 65% in size
# Summary of the method: as §1
# [6] = Quantitative High-Throughput drug screen in 47 multiple myeloma cell lines against the NCATS MIPE library collection: OPM1_PLB cell viability assay (AID 1918989); note: potency is the fitted concentration of half-maximal effect; nearly all actives have a fitted effect of over 40% in size
# Summary of the method: as §1
# [7] = Quantitative High-Throughput drug screen in 47 multiple myeloma cell lines against the NCATS MIPE library collection: SKMM1_PLB cell viability assay (AID 1919863); conditions: SKMM1 myeloma viability, CellTiter-Glo ATP, 48 h; viability: stronger effect = lower value; note: potency is the fitted concentration of half-maximal effect; nearly all actives have a fitted effect of over 35% in size
# Summary of the method: as §1
# [8] = Quantitative High-Throughput drug screen in 47 multiple myeloma cell lines against the NCATS MIPE library collection: U266_ATCC cell viability assay (AID 1919864); note: potency is the fitted concentration of half-maximal effect; nearly all actives have a fitted effect of over 35% in size
# Summary of the method: as §1
# [9] = Quantitative High-Throughput drug screen in 47 multiple myeloma cell lines against the NCATS MIPE library collection: XG6_PLB cell viability assay (AID 1919865); note: potency is the fitted concentration of half-maximal effect; nearly all actives have a fitted effect of over 40% in size
# Summary of the method: as §1
# [10] = Quantitative High-Throughput drug screen in 47 multiple myeloma cell lines against the NCATS MIPE library collection: XG1_PLB cell viability assay (AID 1919866); note: potency is the fitted concentration of half-maximal effect; nearly all actives have a fitted effect of over 35% in size
# Summary of the method: as §1
# [11] = Quantitative High-Throughput drug screen in 47 multiple myeloma cell lines against the NCATS MIPE library collection: PE2_PLB cell viability assay (AID 1919869)
# Summary of the method: as §1
# [12] = Quantitative High-Throughput drug screen in 47 multiple myeloma cell lines against the NCATS MIPE library collection: PCM6_Riken cell viability assay (AID 1919870); note: potency is the fitted concentration of half-maximal effect; nearly all actives have a fitted effect of over 30% in size
# Summary of the method: as §1
# [13] = Quantitative High-Throughput drug screen in 47 multiple myeloma cell lines against the NCATS MIPE library collection: RPMI8226_ATCC cell viability assay (AID 1919871); note: potency is the fitted concentration of half-maximal effect; nearly all actives have a fitted effect of over 30% in size
# Summary of the method: as §1
# [14] = Quantitative High-Throughput drug screen in 47 multiple myeloma cell lines against the NCATS MIPE library collection: OPM2_DSMZ cell viability assay (AID 1919872); note: potency is the fitted concentration of half-maximal effect; nearly all actives have a fitted effect of over 30% in size
# Summary of the method: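 Inhibition of cell viability is measured here. Each line was plated at 500 cells per well, treated with MIPE 4.0 drugs, kept 48 hours at 37C, then assayed for ATP content by CellTiter-Glo luminescence.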
# [15] = Quantitative High-Throughput drug screen in 47 multiple myeloma cell lines against the NCATS MIPE library collection: KMS11_JCRBsus cell viability assay (AID 1919873); note: potency is the fitted concentration of half-maximal effect; nearly all actives have a fitted effect of over 50% in size
# Summary of the method: as §1
# [16] = Quantitative High-Throughput drug screen in 47 multiple myeloma cell lines against the NCATS MIPE library collection: KMS28BM_JCRB cell viability assay (AID 1919874); note: nearly all actives have a fitted effect of over 35% in size; note: potency is the fitted concentration of half-maximal effect
# Summary of the method: as §1
# [17] = qHTS drug screen for cell cycle checkpoint inhibitors in PARPi-resistant BRCA-mutant ovarian cancer cell lines. (AID 1963452; calls by dose curve); conditions: PEO1/OlaR viability, CellTiter-Glo luminescence, 96 h, stronger effect = lower value
# Summary of the method: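 PEO1, PEO4 and PEO1/OlaR ovarian cancer cells, 600 per well, exposed 96 h at 37C to a dilution series. Viability read by CellTiter-Glo luminescence, normalized to DMSO and empty wells; activity summarized as Z-AUC.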
# [18] = Quantitative High-Throughput drug screen in 47 multiple myeloma cell lines against the NCATS MIPE library collection: VP6_DJ cell viability assay (AID 1919867)
# Summary of the method: as §1
# [19] = Quantitative High-Throughput drug screen in 47 multiple myeloma cell lines against the NCATS MIPE library collection: UTMC2_PLB cell viability assay (AID 1919868); conditions: CellTiter-Glo ATP luminescence, 48 h; viability (% of DMSO control): at 45.8 µM (top of the series) unless noted; note: potency is the fitted concentration of half-maximal effect; nearly all actives have a fitted effect of over 55% in size
# Summary of the method: as §1
# [20] = measured here: PEO1 parental Z-AUC
smiles,measurement,setting,value
COCCOc1ccc2c(c1)ncn2-c1ccc2cccc(N3CCC(N)CC3)c2n1,Potency,[1],13.2 µM (active)
same,Potency,[2],0.187 µM (active)
same,Potency,[3],0.372 µM (active)
same,Potency,[4],0.469 µM (active)
same,Potency,[5],0.235 µM (active)
same,Potency,[6],0.0935 µM (active)
same,Potency,[7],23.5 µM (active)
same,Potency,[8],8.33 µM (active)
same,Potency,[9],0.372 µM (active)
same,Potency,[10],0.132 µM (active)
same,Potency,[11],0.372 µM (active)
same,Potency,[12],1.05 µM (active)
same,Potency,[13],26.4 µM (active)
same,Potency,[14],1.87 µM (active)
same,Potency,[15],5.26 µM (active)
same,Potency,[16],16.6 µM (active)
same,Z-AUC,[17],0.074 (inactive)
same,Z-AUC,[17]; [20],0.935
same,Z-AUC,[17]; measured here: PEO4 Z-AUC,0.806
c1cc(-c2cnn3cc(-c4ccc(OCCN5CCCCC5)cc4)cnc23)ccn1,Potency,[1],11.8 µM (active)
same,Potency,[2],inactive
same,Potency,[3],13.2 µM (active)
same,Potency,[4],2.09 µM (active)
same,Potency,[5],4.69 µM (active)
same,Potency,[6],4.18 µM (active)
same,Potency,[7],20.9 µM (active)
same,Potency,[8],13.2 µM (active)
same,Potency,[9],4.18 µM (active)
same,Potency,[10],5.9 µM (active)
same,Potency,[18],3.72 µM (active)
same,Potency,[11],3.32 µM (active)
same,Potency,[12],1.87 µM (active)
same,Potency,[13],16.6 µM (active)
same,Potency,[14],20.9 µM (active)
same,Z-AUC,[17],0.293 (inactive)
same,Z-AUC,[17]; [20],0.413
same,Z-AUC,[17]; measured here: PEO4 Z-AUC,0.377
CC(=O)OCC(=O)[C@@]1(O)[C@H](C)C[C@H]2[C@@H]3C=C(C)C4=Cc5c(cnn5-c5ccccc5)C[C@]4(C)[C@@H]3[C@@H](O)C[C@@]21C,Potency,[1],20.9 µM (active)
same,Potency,[2],0.0469 µM (active)
same,Potency,[3],8.33 µM (active)
same,Potency,[4],7.43 µM (active)
same,Potency,[5],7.43 µM (active)
same,Potency,[6],9.35 µM (active)
same,Potency,[8],7.43 µM (active)
same,Potency,[9],4.18 µM (active)
same,Potency,[10],5.26 µM (active)
same,Potency,[18],9.35 µM (active)
same,Potency,[19],11.8 µM (active)
same,Potency,[11],8.33 µM (active)
same,Potency,[12],3.32 µM (active)
same,Potency,[13],4.18 µM (active)
same,Potency,[14],20.9 µM (active)
same,Potency,[16],inactive
same,Z-AUC,[17],-0.679 (inactive)
same,Z-AUC,[17]; [20],0.732
same,Z-AUC,[17]; measured here: PEO4 Z-AUC,-0.158
COc1cc(C(=O)N2CCC(N3CCN(C)CC3)CC2)ccc1Nc1ncc2c(n1)N(C)c1ccccc1C(=O)N2C,Potency,[1],3.32 µM (active)
same,Potency,[2],4.69 µM (active)
same,Potency,[3],2.64 µM (active)
same,Potency,[4],2.96 µM (active)
same,Potency,[5],2.09 µM (active)
same,Potency,[6],1.87 µM (active)
same,Potency,[7],5.9 µM (active)
same,Potency,[8],2.09 µM (active)
same,Potency,[9],5.26 µM (active)
same,Potency,[10],2.64 µM (active)
same,Potency,[18],1.18 µM (active)
same,Potency,[11],5.26 µM (active)
same,Potency,[12],14.8 µM (active)
same,Potency,[13],10.5 µM (active)
same,Potency,[14],10.5 µM (active)
same,Potency,[15],1.66 µM (active)
same,Potency,[16],3.32 µM (active)
same,Z-AUC,[17],-0.667 (inactive)
same,Z-AUC,[17]; [20],-0.239
same,Z-AUC,[17]; measured here: PEO4 Z-AUC,-1.55
Nc1ncnc2c1c(-c1cccc(OCc3ccccc3)c1)cn2C1CC(CN2CCCC2)C1 (centres undefined),Potency,[1],1.05 µM (active)
same,Potency,[2],0.332 µM (active)
same,Potency,[3],11.8 µM (active)
same,Potency,[4],1.48 µM (active)
same,Potency,[5],7.43 µM (active)
same,Potency,[6],5.9 µM (active)
same,Potency,[7],20.9 µM (active)
same,Potency,[8],16.6 µM (active)
same,Potency,[9],5.26 µM (active)
same,Potency,[18],0.743 µM (active)
same,Potency,[19],0.0662 µM (active)
same,Potency,[11],1.66 µM (active)
same,Potency,[12],7.43 µM (active)
same,Potency,[13],2.96 µM (active)
same,Potency,[14],14.8 µM (active)
same,Potency,[15],0.372 µM (active)
same,Potency,[16],0.526 µM (active)
Cc1nc(N)ncc1-c1nc(N2CCOCC2)c2sc(C(C)(C)O)cc2n1,Potency,[1],0.118 µM (active)
same,Potency,[2],0.0743 µM (active)
same,Potency,[3],1.66 µM (active)
same,Potency,[4],1.18 µM (active)
same,Potency,[5],0.662 µM (active)
same,Potency,[6],1.18 µM (active)
same,Potency,[7],0.166 µM (active)
same,Potency,[8],5.26 µM (active)
same,Potency,[9],3.32 µM (active)
same,Potency,[10],1.66 µM (active)
same,Potency,[18],0.935 µM (active)
same,Potency,[19],0.332 µM (active)
same,Potency,[11],1.05 µM (active)
same,Potency,[13],0.264 µM (active)
same,Potency,[14],3.72 µM (active)
same,Potency,[15],0.0833 µM (active)
same,Z-AUC,[17],0.231 (inactive)
same,Z-AUC,[17]; [20],0.219
same,Z-AUC,[17]; measured here: PEO4 Z-AUC,0.116
COc1cc2ncnc(Nc3ccc(F)c(Cl)c3)c2cc1NC(=O)C=CCN1CCCCC1,Potency,[1],23.5 µM (active)
same,Potency,[2],2.35 µM (active)
same,Potency,[3],26.4 µM (active)
same,Potency,[4],1.32 µM (active)
same,Potency,[5],16.6 µM (active)
same,Potency,[6],7.43 µM (active)
same,Potency,[7],20.9 µM (active)
same,Potency,[8],1.18 µM (active)
same,Potency,[9],4.18 µM (active)
same,Potency,[18],5.9 µM (active)
same,Potency,[19],10.5 µM (active)
same,Potency,[11],6.62 µM (active)
same,Potency,[12],3.32 µM (active)
same,Potency,[13],18.7 µM (active)
same,Potency,[15],8.33 µM (active)
same,Potency,[16],6.62 µM (active)
CCS(=O)(=O)c1cccc(-c2cc(C(=O)NC3CCN(C)CC3)c(C)c3[nH]c4ncc(C)cc4c23)c1,Potency,[1],1.87 µM (active)
same,Potency,[2],1.48 µM (active)
same,Potency,[3],0.935 µM (active)
same,Potency,[4],4.18 µM (active)
same,Potency,[5],1.48 µM (active)
same,Potency,[6],0.59 µM (active)
same,Potency,[7],8.33 µM (active)
same,Potency,[8],0.935 µM (active)
same,Potency,[9],0.833 µM (active)
same,Potency,[10],0.526 µM (active)
same,Potency,[18],0.935 µM (active)
same,Potency,[19],0.118 µM (active)
same,Potency,[11],0.935 µM (active)
same,Potency,[12],1.66 µM (active)
same,Potency,[13],5.9 µM (active)
same,Potency,[15],0.526 µM (active)
same,Z-AUC,[17],-0.945 (inactive)
same,Z-AUC,[17]; [20],-0.937
same,Z-AUC,[17]; measured here: PEO4 Z-AUC,-0.883
CCC[C@H](NC(=O)C(C#N)=Cc1cccc(Br)n1)c1ccccc1,Potency,[1],2.96 µM (active)
same,Potency,[2],7.43 µM (active)
same,Potency,[3],4.69 µM (active)
same,Potency,[4],0.526 µM (active)
same,Potency,[5],2.09 µM (active)
same,Potency,[6],0.935 µM (active)
same,Potency,[7],2.96 µM (active)
same,Potency,[8],5.9 µM (active)
same,Potency,[9],2.35 µM (active)
same,Potency,[10],1.66 µM (active)
same,Potency,[18],2.09 µM (active)
same,Potency,[19],2.09 µM (active)
same,Potency,[11],2.09 µM (active)
same,Potency,[12],1.05 µM (active)
same,Potency,[14],5.26 µM (active)
same,Potency,[15],2.96 µM (active)
same,Potency,[16],2.64 µM (active)
